{"source": "PubChem BioAssay (EPA / NIEHS)", "note": "The source made the active and inactive calls. How the source made its calls: active means hit-call score of the fitted dose curve at least 0.9, where 1 is the maximum; inactive means score below 0.9."}
{"test": "ATG_PBREM_CIS: Attagene CIS-FACTORIAL HepG2 Assay for human Phenobarbital-responsive Enhancer Module (PBREM) (AID 2282955)", "conditions": "HepG2 PBREM cis-reporter, Attagene multiplexed transcription; actives raise or lower the signal", "procedure": "ATG_CIS is a cell-based, multiplexed-readout assay that uses HepG2, a human liver cell line, with measurements taken at 24 hours after chemical dosing in a 24-well plate.ATG_PBREM_CIS is one of 52 assay component(s) measured or calculated from the ATG_CIS assay. It is designed to make measurements of mRNA induction, a form of inducible reporter, as detected with fluorescence intensity signals by Reverse transcription polymerase chain reaction (RT-PCR) and Capillary electrophoresis technology.Data from the assay component ATG_PBREM_CIS was analyzed into 1 assay endpoint. This assay endpoint, ATG_PBREM_CIS, was analyzed with bidirectional fitting relative to DMSO as the negative control and baseline of activity. Using a type of inducible reporter, measures of mRNA for gain or loss-of-signal activity can be used to understand the reporter gene at the transcription factor-level as they relate to the gene NR1I3. Furthermore, this assay endpoint can be referred to as a primary readout, because this assay has produced multiple assay endpoints where this one serves a reporter gene function. To generalize the intended target to other relatable targets, this assay endpoint is annotated to the nuclear receptor intended target family, where the subfamily is non-steroidal.\nHuman liver HepG2 cells are transiently transfected with multiple reporter transcription units (MRTUs) in 6-well plates using FuGene 6 reagent (Roche; 3 ml FuGene/1 mg DNA). The MRTU constructs are regulated by a cis-regulating element (promoter). […] A major difference between the CIS and TRANS system is that in CIS activities of endogenous TFs are measured, whereas the TRANS assay evaluates changes in activities of exogenous, chimeric NR-Gal4 proteins. […] At the end of 24 hour incubation, total RNA was isolated using TriZol reagent (Invitrogen). The isolated RNA is then reverse-transcribed using oligo(dT) primer and Mo-MLV reverse transcriptase (Invitrogen) with DNAse I (Ambion) treatment for 30 min. The one-tenth of the produced cDNA was amplified by PCR using Taq DNA polymerase (Invitrogen) and two reporter sequence-specific primers. The PCR products were fluorescently labeled by primer extension with 6-arboxyfluorescein (6-FAM) 5'-labeled reporter sequence-specific primer (2 min at 95 C, 20 s at 68 C and 10 min at 72 C) and these products were digested with 5U of HpaI (New England Biolabs) for 2h at 37 C. The fragments were purified using Qiaquick PCR columns (Qiagen), analyzed on an ABI 3130xL genetic analyzer (Applied Biosystems) with peak positions identified by using a set of X-rhodamine (ROX)-labeled MapMarker1000 molecular weight standards (BioVentures). The raw capillary electrophoresis data was processed using Attagraph software (Attagene)."}
{"smiles": "Nc1ccc(C(=O)OCCCOC(=O)c2ccc(N)cc2)cc1", "outcome": "inactive"}
{"smiles": "CC1C(C)(C)C2=C(C(=O)CCC2)C1(C)C", "note": "(stereo not given)", "outcome": "inactive"}
{"smiles": "COc1cc(C)ccc1O", "outcome": "inactive"}
{"smiles": "CCCCOC(=O)CCC(C)=O", "outcome": "inactive"}
{"smiles": "CC(=O)CC(=O)Nc1ccccc1C", "outcome": "inactive"}
{"smiles": "CCOC(=O)CC(=O)c1ccccc1", "outcome": "inactive"}
{"smiles": "C=CC(C)(CCC=C(C)C)OC(=O)C=Cc1ccccc1", "note": "(stereo not given)", "outcome": "inactive"}
{"smiles": "CCCCC(C=O)CC", "note": "(stereo not given)", "outcome": "inactive"}
{"smiles": "CCCCOCCOCCOC(C)=O", "outcome": "inactive"}
{"smiles": "Cc1c(O)cccc1O", "outcome": "inactive"}
{"smiles": "NC(=O)Nc1ccccc1", "outcome": "inactive"}
{"smiles": "O=C(Oc1ccccc1)c1ccccc1O", "outcome": "inactive"}
{"smiles": "N=C1C=CC(=C(c2ccc(N)cc2)c2ccc(N)cc2)C=C1", "outcome": "inactive"}
{"smiles": "CCC1(C)C(=O)N(Cl)C(=O)N1Cl", "note": "(stereo not given)", "outcome": "inactive"}
{"smiles": "C[Si]1(C)O[Si](C)(C)O[Si](C)(C)O[Si](C)(C)O[Si](C)(C)O1", "outcome": "inactive"}
{"smiles": "O=C(O)c1cc(O)c2ccccc2c1O", "outcome": "inactive"}
{"smiles": "CCOC(=O)c1ccc(C)cc1", "outcome": "inactive"}
{"smiles": "CC1OC(=O)C(C)OC1=O", "note": "(stereo not given)", "outcome": "inactive"}
{"smiles": "CCOc1ccc(NC(N)=O)cc1", "outcome": "inactive"}
{"smiles": "O=C(Cl)c1ccc(C(=O)Cl)cc1", "outcome": "inactive"}
{"smiles": "O=C(O[C@@H]1Cc2c(O)cc(O)cc2O[C@@H]1c1cc(O)c(O)c(O)c1)c1cc(O)c(O)c(O)c1", "outcome": "inactive"}
{"smiles": "Nc1nc(N)nc(-c2ccccc2)n1", "outcome": "inactive"}
{"smiles": "Cc1cccc(C(C)(C)C)c1O", "AC50": "16.8 µM (active)"}
{"smiles": "O=C(O)CCCC(=O)O", "outcome": "inactive"}
{"smiles": "CCCCNC(=S)NCCCC", "outcome": "inactive"}
{"smiles": "Cn1ccnc1", "outcome": "inactive"}
{"smiles": "CCCCCCCCC(CO)CCCCCC", "note": "(stereo not given)", "AC50": "166 µM (active)"}
{"smiles": "Cc1c(Cl)cccc1Cl", "outcome": "inactive"}
{"smiles": "CC(C)=CCl", "outcome": "inactive"}
{"smiles": "Nc1ccc(C(=O)O)cc1", "outcome": "inactive"}
{"smiles": "C=C[C@@]1(C)CC(=O)[C@]2(O)[C@@]3(C)[C@@H](O)CCC(C)(C)[C@@H]3[C@H](O)[C@H](OC(C)=O)[C@@]2(C)O1", "AC50": "0.803 µM (active)"}
{"smiles": "C=Cc1cccc(C)c1", "outcome": "inactive"}
{"smiles": "Cc1ccc2c(c1)CCCN2", "outcome": "inactive"}
{"smiles": "CC(C)(O)Cc1ccccc1", "outcome": "inactive"}
{"smiles": "N#Cc1ccc(C2CCCc3cncn32)cc1", "note": "(stereo not given)", "outcome": "inactive"}
{"smiles": "CCCCC(=O)O", "outcome": "inactive"}
{"smiles": "C[N+](C)(C)CCCNS(=O)(=O)C(F)(F)C(F)(F)C(F)(F)C(F)(F)C(F)(F)C(F)(F)C(F)(F)C(F)(F)F", "outcome": "inactive"}
{"smiles": "O=C(OCCc1ccccc1)c1ccccc1", "outcome": "inactive"}
{"smiles": "CC1(C)CCC[C@]2(C)[C@H]3CC(=O)O[C@]3(C)CC[C@@H]12", "outcome": "inactive"}
{"smiles": "CCCCOCC(C)O", "note": "(stereo not given)", "outcome": "inactive"}
